Data on 20 molecules can be found in PubChem BioAssay (NCI).

Assay [1] can be described thus: NCI Yeast Anticancer Drug Screen. Data for the rad50 strain (AID 155).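 Further: 0% = growth of vehicle-only cultures of the same strain.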 The note with it: S. cerevisiae rad50 strain growth inhibition, hits give high values; at 50.0 µM unless noted. The gist of the method:
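Genetically altered yeast (DNA repair pathway); compound treatment; growth inhibition vs vehicle ctrl.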

Assay [2] can be described thus: NCI Yeast Anticancer Drug Screen. Data for the mec2-1 strain (AID 157). The note with it: S. cerevisiae mec2-1 strain, hits give high values; at 50.0 µM unless noted. The method, boiled down:
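Vehicle-treated cultures served as reference for growth inhibition of compound-exposed mec2-1 yeast.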

Assay [3] is described as follows: NCI Yeast Anticancer Drug Screen. Data for the sgs1 mgt1 strain (AID 161).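 Further: 0% = growth of cultures given vehicle only.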 The note with it: S. cerevisiae sgs1 mgt1 strain, hits give high values; at 50.0 µM unless noted. The gist of the method: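 Inhibition of yeast growth, normalised to vehicle-treated controls, is reported for a strain bearing genetic alterations in DNA damage repair.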
The nature of assay [4]: NCI Yeast Anticancer Drug Screen. Data for the cln2 rad14 strain (AID 165).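 Further: 0% = growth equal to vehicle treated cultures.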 The note with it: S. cerevisiae cln2 rad14 strain, hits give high values; at 50.0 µM unless noted. The method, boiled down:
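Each compound was tested on cln2 rad14 yeast. Inhibition of growth was calculated against vehicle-exposed controls.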

Assay [5] can be described thus: NCI Yeast Anticancer Drug Screen. Data for the bub3 strain (AID 167). The note with it: S. cerevisiae bub3 mutant strain, hits give high values; at 50.0 µM unless noted. The method, boiled down:
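Yeast carrying a defined mutation is treated with each compound, and growth is compared with that of vehicle-exposed cells to give inhibition.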

The nature of assay [6]: NCI Yeast Anticancer Drug Screen. Data for the mlh1 rad18 strain (AID 175). As to conditions: S. cerevisiae mlh1 rad18 strain growth inhibition, hits give high values; at 50.0 µM unless noted. The gist of the method:
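Vehicle-treated cultures served as the reference for growth inhibition in a yeast strain carrying DNA damage repair alterations exposed to each compound.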

The panel holds about 79,000 compounds, 15% with a hit somewhere; the sample as a whole holds those more often. Unmarked numbers belong to inactive results. Activity calls are given as the source filed them. No stated cut-off is given here; in the data, active means growth inhibition above about 70%; inactive means the rest.

As to `COc1ccc(OC)c(NC(=O)C(=O)C(C(C)=O)c2nc3ccc(Cl)cc3[nH]c2=O)c1` (stereo not given), the growth inhibition in assay [1] is -12.8%; in assay [2], 7.75%; in assay [3], -15.5%; in assay [4], 12%; in assay [5] it was 2.5%; in assay [6] it was -7.35%.
With `CC1CCCCN1P(c1ccccc1)N1CCCCC1C` (stereo not given), the growth inhibition in assay [1] was 28.5%; in assay [2], 16.9%; in assay [3] it was 18.5%; in assay [4] it was 24.1%; in assay [5], 35%; in assay [6], 22.7%.
For the molecule `COc1ccc(C2=NC(CO)[C@H](c3ccccc3)O2)cc1OC` (stereo not given in full), the growth inhibition in assay [1] was 2.35%; in assay [2], -13.2%; in assay [3], 8.05%; in assay [4], 17.4%; in assay [5] it was -3.75%; in assay [6], -7.15%.
`CC(=O)OCC(C)O` (stereo not given): the growth inhibition was 28% in assay [1]; -9.7% in assay [2]; 14.3% in assay [3]; -0.3% in assay [4]; 1.2% in assay [5]; 2% in assay [6].
`CCCCCOC1OC(=O)C(Cl)=C1Cl` (stereo not given): the growth inhibition in assay [1] was 65.3%; in assay [2] it was 36.7%; in assay [3], 63.2%; in assay [4], 61.7%; in assay [5] it was 54.8%; in assay [6], 44%.
As to `CCC(CC)C(=O)NCCNC(=O)C(CC)CC`, the growth inhibition is 5.45% in assay [1]; -0.9% in assay [2]; 14.2% in assay [3]; -30.1% in assay [4]; -10.6% in assay [5]; -17.2% in assay [6].
For `COC(=O)c1ccc(Oc2nc3ccc(C(F)(F)F)cc3nc2-c2ccccc2)cc1`, the growth inhibition in assay [1] is -11.9%; in assay [2], -31.9%; in assay [3] it was 14.3%; in assay [4], -34.1%; in assay [5] it was -23.8%; in assay [6] it was -19.1%.
Take `O=C(NCCCl)NC1CCCCCC1`: the growth inhibition in assay [1] was -10.8%; in assay [2], -3.6%; in assay [3] it was -16%; in assay [4] it was -9.35%; in assay [5] it was -3.05%; in assay [6], 2.05%.
As for `CN1N=C(c2ccncc2)OC1c1cccc(C(F)(F)F)c1` (stereo not given), the growth inhibition in assay [1] is -63.6%; in assay [2], -65.9%; in assay [3], -32.8%; in assay [4], -3.6%; in assay [5], 0.75%; in assay [6] it was -21.3%.
Consider `NC(=O)C(=CN1CC(=O)NC1=S)C(N)=O`, for which the growth inhibition in assay [1] is -23.3%; in assay [2], -23.4%; in assay [3] it was -2.4%; in assay [4], 9.85%; in assay [5] it was -9.05%; in assay [6], 17.1%.
As to `CCOC(=O)C(SC(S(=O)(=O)c1ccccc1)S(=O)(=O)c1ccccc1)C(=O)OCC`, the growth inhibition in assay [1] is 33.3%; in assay [2], -1.75%; in assay [3], 21.2%; in assay [4] it was 21.6%; in assay [5], -2.05%; in assay [6], 25.6%.
With `COC(=O)C(Cc1nc2ccc(Cl)cc2[nH]c1=O)/C(=N\N)C(=O)Nc1cc(C)c(Cl)cc1S(=O)(=O)O` (stereo not given), the growth inhibition was 24.9% in assay [1]; -2% in assay [2]; 5.5% in assay [3]; -70.3% in assay [4]; -3.35% in assay [5]; 5.95% in assay [6].
`O=[N+]([O-])c1cc(F)ccc1S(=O)(=O)c1ccccc1`: the growth inhibition in assay [1] is 31.6%; in assay [2], -40.5%; in assay [3] it was 7.8%; in assay [4], 1.85%; in assay [5], -23.2%; in assay [6], 0.65%.
With `NC(=O)N/N=C(/Cc1nc2ccc(C(=O)c3ccccc3)cc2[nH]c1=O)C(=O)Nc1ccc(C(F)(F)F)cc1[N+](=O)[O-]`, the growth inhibition in assay [1] was -7.85%; in assay [2], 7.35%; in assay [3], -7.85%; in assay [4], 0.8%; in assay [5], -33.6%; in assay [6], 5.05%.
As to `CN(C)C(=NN=C(N(C)C)N(C)C)N(C)C`, the growth inhibition in assay [1] was 12.2%; in assay [2] it was -4.2%; in assay [3], 0.05%; in assay [4] it was -39%; in assay [5], -5.85%; in assay [6], 1.5%.
Take `CC1=CCC2C(C)(C)CCCC2(C)C1COC1OC(OCC2C(C)=CCC3C(C)(C)CCCC23C)C2C1=CCC1C(C)(C)CCCC21C` (stereo not given): the growth inhibition in assay [1] is 90% (active); in assay [2], 89.2% (active); in assay [3], 84.1% (active); in assay [4], 89.6% (active); in assay [5], 89.2% (active); in assay [6], 88% (active).
On to `OC1(c2cccc(C(F)(F)F)c2)CCN(C2CC2c2ccccc2)CC1` (stereo not given), for which the growth inhibition is 87.2% (active) in assay [1]; 77.7% (active) in assay [2]; 90.8% (active) in assay [3]; 85.1% (active) in assay [4]; 84.3% (active) in assay [5]; 81.5% (active) in assay [6].
Consider `CCCCCC1CC(C(C)=O)CN1c1ccc(F)cc1` (stereo not given), for which the growth inhibition was -0.95% in assay [1]; 8.4% in assay [2]; 11.8% in assay [3]; 8.7% in assay [4]; -1% in assay [5]; -2% in assay [6].
In the case of `O=C(C(=C(I)I)c1ccccc1)c1ccccc1`, the growth inhibition in assay [1] was 7.7%; in assay [2], -7.95%; in assay [3], 25.1%; in assay [4], -13.7%; in assay [5] it was 13.6%; in assay [6] it was -75.4%.
Regarding `COc1ccc(-c2oc3c(CC(=O)O)cccc3c(=O)c2OC)cc1`, the growth inhibition is -8.75% in assay [1]; -15.3% in assay [2]; -25.3% in assay [3]; -14.4% in assay [4]; -12.7% in assay [5]; -12.3% in assay [6].
